{"source": "the supplement of paper PMC3334620", "note": "Over roughly 33,000 sequences, “E-score (-0.5 to 0.5)” has its median near -0.035; the highest 2% begin near 0.35. Shown is part of a subset that was picked to be rich in the highest values.", "data": [{"target": "T1, Pdr3 (UniProt P33200)", "T1 sequence": "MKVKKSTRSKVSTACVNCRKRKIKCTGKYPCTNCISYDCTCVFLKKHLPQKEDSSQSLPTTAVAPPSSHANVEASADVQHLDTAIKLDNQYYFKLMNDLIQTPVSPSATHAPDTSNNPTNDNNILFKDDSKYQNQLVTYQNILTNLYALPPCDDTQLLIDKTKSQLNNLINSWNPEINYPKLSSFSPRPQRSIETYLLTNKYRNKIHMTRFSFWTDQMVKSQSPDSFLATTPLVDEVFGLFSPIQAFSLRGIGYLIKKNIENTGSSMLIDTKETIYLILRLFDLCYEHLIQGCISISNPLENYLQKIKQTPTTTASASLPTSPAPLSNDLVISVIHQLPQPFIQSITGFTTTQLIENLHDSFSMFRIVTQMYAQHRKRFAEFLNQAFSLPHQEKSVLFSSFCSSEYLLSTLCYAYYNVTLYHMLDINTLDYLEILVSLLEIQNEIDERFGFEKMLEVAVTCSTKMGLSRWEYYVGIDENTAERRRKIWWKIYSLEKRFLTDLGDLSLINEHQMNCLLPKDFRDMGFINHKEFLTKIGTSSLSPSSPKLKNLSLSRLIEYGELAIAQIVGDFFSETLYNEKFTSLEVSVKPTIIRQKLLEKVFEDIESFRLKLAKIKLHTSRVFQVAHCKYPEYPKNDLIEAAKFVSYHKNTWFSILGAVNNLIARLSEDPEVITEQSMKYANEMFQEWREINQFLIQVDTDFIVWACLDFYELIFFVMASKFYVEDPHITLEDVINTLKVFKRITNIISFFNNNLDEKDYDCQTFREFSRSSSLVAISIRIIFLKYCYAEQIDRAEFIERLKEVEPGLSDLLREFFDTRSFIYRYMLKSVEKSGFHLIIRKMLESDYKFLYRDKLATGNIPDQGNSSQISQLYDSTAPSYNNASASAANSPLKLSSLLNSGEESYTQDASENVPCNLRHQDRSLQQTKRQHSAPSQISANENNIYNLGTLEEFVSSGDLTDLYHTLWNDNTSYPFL", "test": "PBM E-score (8-mer binding enrichment) (E-score (-0.5 to 0.5)); higher = stronger / more preferred TF binding", "conditions": "protein concentration: 200 nM; construct: GST-full length", "how_it_was_run": "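Universal all-10-mer Agilent arrays, double-stranded by primer extension on fresh or once-stripped slides, were probed with about 100-200 nM GST-tagged yeast transcription factors made by PURExpress. Fluorescent anti-GST detected bound protein, and masliner normalised the scans. E-scores from the Universal PBM Analysis Suite were given to each ungapped eight-base word pooled with its reverse complement.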", "values": [{"sequence": "ATCTCAGG", "PBM E-score": 0.00088}, {"sequence": "CTAGCATC", "PBM E-score": -0.172}, {"sequence": "CGGGAACG", "PBM E-score": 0.285}, {"sequence": "ACGCCGAC", "PBM E-score": 0.163}, {"sequence": "AGCTTCGA", "PBM E-score": -0.102}, {"sequence": "GGGAAATA", "PBM E-score": 0.0401}, {"sequence": "CCTAGAAG", "PBM E-score": -0.146}, {"sequence": "CGGGACCG", "PBM E-score": 0.373}, {"sequence": "AAGTGAGG", "PBM E-score": -0.173}, {"sequence": "AACCCGCG", "PBM E-score": 0.431}, {"sequence": "CGGCCGGC", "PBM E-score": 0.371}, {"sequence": "GTTGCGGA", "PBM E-score": 0.236}, {"sequence": "GGAGGAAA", "PBM E-score": 0.0123}, {"sequence": "CCCGGGGA", "PBM E-score": 0.414}, {"sequence": "TGGATACA", "PBM E-score": -0.189}, {"sequence": "TGACGCAA", "PBM E-score": -0.165}, {"sequence": "AACGGATA", "PBM E-score": 0.417}, {"sequence": "GCCTGCCC", "PBM E-score": -0.0411}, {"sequence": "GTGCGACA", "PBM E-score": -0.0394}, {"sequence": "AGCCTTTC", "PBM E-score": -0.167}, {"sequence": "ATCTTAGC", "PBM E-score": -0.2}, {"sequence": "GAGGAAGA", "PBM E-score": 0.0527}, {"sequence": "ACCCGGCG", "PBM E-score": 0.276}, {"sequence": "ATCTGGCA", "PBM E-score": -0.111}, {"sequence": "ATAGGAGA", "PBM E-score": -0.363}, {"sequence": "CCGGGCCA", "PBM E-score": 0.346}, {"sequence": "GACGGATC", "PBM E-score": 0.313}, {"sequence": "CTTCCGAA", "PBM E-score": 0.385}, {"sequence": "AGTCCGCG", "PBM E-score": 0.364}, {"sequence": "CCCCGAAC", "PBM E-score": 0.129}, {"sequence": "ACAATGCA", "PBM E-score": 0.0617}, {"sequence": "CTCCCGGA", "PBM E-score": 0.386}, {"sequence": "CGGAGCAC", "PBM E-score": 0.297}, {"sequence": "CCCCCCAG", "PBM E-score": -0.372}, {"sequence": "CGCGGATA", "PBM E-score": 0.412}, {"sequence": "ACGGCGCC", "PBM E-score": 0.243}, {"sequence": "CTATCCAC", "PBM E-score": 0.0063}, {"sequence": "CGCTGTAG", "PBM E-score": -0.00377}, {"sequence": "ATACTCCC", "PBM E-score": 0.127}, {"sequence": "ACCGCCCC", "PBM E-score": 0.148}, {"sequence": "ACCCGCCG", "PBM E-score": 0.388}, {"sequence": "GGGGAACA", "PBM E-score": -0.00834}, {"sequence": "ATCCGAAA", "PBM E-score": 0.248}, {"sequence": "CTGCGGAC", "PBM E-score": 0.1}, {"sequence": "TCCTACAA", "PBM E-score": 0.00772}, {"sequence": "CGCGGAAG", "PBM E-score": 0.454}, {"sequence": "AAAGACTA", "PBM E-score": -0.113}, {"sequence": "AGCGGTCC", "PBM E-score": 0.0698}, {"sequence": "TAGGGGAA", "PBM E-score": -0.157}, {"sequence": "CGGAGATA", "PBM E-score": 0.386}, {"sequence": "CAGTTACC", "PBM E-score": -0.0312}, {"sequence": "ACTCCGGA", "PBM E-score": 0.456}, {"sequence": "AAGCGGTC", "PBM E-score": 0.00531}, {"sequence": "AAACCGGA", "PBM E-score": 0.346}, {"sequence": "CATTCGGA", "PBM E-score": 0.356}, {"sequence": "ATGTTCCC", "PBM E-score": 0.153}, {"sequence": "CAGTTCCC", "PBM E-score": 0.342}, {"sequence": "CCCTGAGA", "PBM E-score": -0.165}, {"sequence": "AGTCCCGA", "PBM E-score": 0.147}, {"sequence": "ACCTAAAG", "PBM E-score": -0.12}, {"sequence": "AAGTTCCG", "PBM E-score": 0.445}, {"sequence": "CTCCGGCC", "PBM E-score": 0.0522}, {"sequence": "GCAGCCAC", "PBM E-score": 0.0849}, {"sequence": "CTCCATAA", "PBM E-score": -0.273}, {"sequence": "GGACAACC", "PBM E-score": 0.0553}, {"sequence": "GTCCGTAA", "PBM E-score": 0.191}, {"sequence": "ACCATAGG", "PBM E-score": -0.229}, {"sequence": "AGGGATCC", "PBM E-score": 0.196}, {"sequence": "CTGGCCAA", "PBM E-score": 0.0275}, {"sequence": "GGAATGTA", "PBM E-score": 0.339}, {"sequence": "AAATCGGA", "PBM E-score": 0.326}, {"sequence": "CACCCAAG", "PBM E-score": -0.071}, {"sequence": "GATCCGAA", "PBM E-score": 0.365}, {"sequence": "CGCTTCGC", "PBM E-score": -0.0359}, {"sequence": "CGACCGAA", "PBM E-score": 0.0221}, {"sequence": "GTGGATAA", "PBM E-score": 0.0146}, {"sequence": "CTGTTCTC", "PBM E-score": -0.0802}, {"sequence": "CAATTCCA", "PBM E-score": 0.0797}, {"sequence": "AAGACTAC", "PBM E-score": -0.188}, {"sequence": "CCCGCGAC", "PBM E-score": 0.175}, {"sequence": "GAGCGGTA", "PBM E-score": 0.0552}, {"sequence": "CACGCGTG", "PBM E-score": 0.283}, {"sequence": "CCCGGAGC", "PBM E-score": 0.39}, {"sequence": "TCCGGACA", "PBM E-score": 0.447}, {"sequence": "CAAGGAAC", "PBM E-score": 0.161}, {"sequence": "AGTGACTA", "PBM E-score": -0.132}, {"sequence": "CCGAGAAA", "PBM E-score": 0.357}, {"sequence": "TATTCCCA", "PBM E-score": 0.0626}, {"sequence": "ACAAGGTG", "PBM E-score": -0.125}, {"sequence": "GCCGAAAA", "PBM E-score": 0.276}, {"sequence": "AGATCACC", "PBM E-score": 0.0531}, {"sequence": "CGGACGGA", "PBM E-score": 0.367}, {"sequence": "AACTAGAC", "PBM E-score": -0.106}, {"sequence": "AGTCGGAA", "PBM E-score": 0.414}, {"sequence": "CCCGGCAA", "PBM E-score": 0.286}, {"sequence": "CATACCCC", "PBM E-score": 0.0622}, {"sequence": "CGGAGCAA", "PBM E-score": 0.338}, {"sequence": "GGGATCCC", "PBM E-score": 0.374}, {"sequence": "GAAAAGGA", "PBM E-score": 0.0166}, {"sequence": "AAACCAGG", "PBM E-score": -0.0534}, {"sequence": "CCGGGATA", "PBM E-score": 0.388}, {"sequence": "ATTAGGGG", "PBM E-score": -0.0731}, {"sequence": "GTAACCGA", "PBM E-score": 0.0824}, {"sequence": "GGCCCCGA", "PBM E-score": 0.181}, {"sequence": "ACACAAGC", "PBM E-score": 0.0653}, {"sequence": "ATATCCCC", "PBM E-score": 0.0317}, {"sequence": "TATCCCGA", "PBM E-score": 0.305}, {"sequence": "CGCCTCAC", "PBM E-score": 0.152}, {"sequence": "AATTCCGA", "PBM E-score": 0.423}, {"sequence": "CCCGGAGG", "PBM E-score": 0.165}]}]}
